Assay results from ChEMBL document CHEMBL2218924, “A broad activity screen in support of a chemogenomic map for kinase signalling research and drug discovery” (Biochem J, 2013).

What was measured:
[1] = biological target: T1, Serine/threonine-protein kinase 3 (Homo sapiens) (UniProt Q13188); conditions: at 1 µM
T1 sequence (whole entry): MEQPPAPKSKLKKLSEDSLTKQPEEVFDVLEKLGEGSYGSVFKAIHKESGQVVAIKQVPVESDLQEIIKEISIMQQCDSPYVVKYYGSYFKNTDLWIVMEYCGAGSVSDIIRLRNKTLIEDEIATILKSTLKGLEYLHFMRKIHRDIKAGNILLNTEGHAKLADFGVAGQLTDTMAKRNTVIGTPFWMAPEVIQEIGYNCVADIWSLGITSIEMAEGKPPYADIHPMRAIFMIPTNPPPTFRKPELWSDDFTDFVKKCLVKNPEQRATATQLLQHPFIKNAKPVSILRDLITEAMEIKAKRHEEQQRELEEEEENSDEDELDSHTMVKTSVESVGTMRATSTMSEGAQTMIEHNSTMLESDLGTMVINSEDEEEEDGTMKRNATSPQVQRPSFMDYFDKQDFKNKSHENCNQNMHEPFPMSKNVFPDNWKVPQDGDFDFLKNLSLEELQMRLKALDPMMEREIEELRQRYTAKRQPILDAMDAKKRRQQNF

[2] = biological target: T1, Serine/threonine-protein kinase 3 (Homo sapiens); conditions: at 10 µM
[3] = biological target: Serine/threonine-protein kinase 24 (Homo sapiens) (UniProt Q9Y6E0); conditions: at 1 µM
Serine/threonine-protein kinase 24 (Homo sapiens), sequence (Q9Y6E0 whole entry, looked up): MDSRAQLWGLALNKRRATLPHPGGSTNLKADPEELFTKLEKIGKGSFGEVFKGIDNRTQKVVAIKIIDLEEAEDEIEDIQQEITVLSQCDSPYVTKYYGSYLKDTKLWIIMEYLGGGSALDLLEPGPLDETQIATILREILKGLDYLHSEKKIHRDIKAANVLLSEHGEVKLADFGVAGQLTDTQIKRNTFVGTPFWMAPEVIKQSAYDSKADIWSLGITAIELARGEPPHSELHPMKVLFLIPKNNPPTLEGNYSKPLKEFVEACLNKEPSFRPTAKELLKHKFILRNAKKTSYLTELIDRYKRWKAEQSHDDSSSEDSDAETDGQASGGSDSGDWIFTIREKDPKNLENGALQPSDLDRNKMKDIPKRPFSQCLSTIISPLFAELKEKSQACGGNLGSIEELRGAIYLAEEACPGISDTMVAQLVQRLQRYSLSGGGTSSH

[4] = biological target: Serine/threonine-protein kinase 24 (Homo sapiens) (UniProt Q9Y6E0); conditions: at 10 µM
[5] = biological target: Hepatocyte growth factor receptor (Homo sapiens) (UniProt P08581); conditions: at 1 µM
Hepatocyte growth factor receptor (Homo sapiens), sequence (P08581 whole entry): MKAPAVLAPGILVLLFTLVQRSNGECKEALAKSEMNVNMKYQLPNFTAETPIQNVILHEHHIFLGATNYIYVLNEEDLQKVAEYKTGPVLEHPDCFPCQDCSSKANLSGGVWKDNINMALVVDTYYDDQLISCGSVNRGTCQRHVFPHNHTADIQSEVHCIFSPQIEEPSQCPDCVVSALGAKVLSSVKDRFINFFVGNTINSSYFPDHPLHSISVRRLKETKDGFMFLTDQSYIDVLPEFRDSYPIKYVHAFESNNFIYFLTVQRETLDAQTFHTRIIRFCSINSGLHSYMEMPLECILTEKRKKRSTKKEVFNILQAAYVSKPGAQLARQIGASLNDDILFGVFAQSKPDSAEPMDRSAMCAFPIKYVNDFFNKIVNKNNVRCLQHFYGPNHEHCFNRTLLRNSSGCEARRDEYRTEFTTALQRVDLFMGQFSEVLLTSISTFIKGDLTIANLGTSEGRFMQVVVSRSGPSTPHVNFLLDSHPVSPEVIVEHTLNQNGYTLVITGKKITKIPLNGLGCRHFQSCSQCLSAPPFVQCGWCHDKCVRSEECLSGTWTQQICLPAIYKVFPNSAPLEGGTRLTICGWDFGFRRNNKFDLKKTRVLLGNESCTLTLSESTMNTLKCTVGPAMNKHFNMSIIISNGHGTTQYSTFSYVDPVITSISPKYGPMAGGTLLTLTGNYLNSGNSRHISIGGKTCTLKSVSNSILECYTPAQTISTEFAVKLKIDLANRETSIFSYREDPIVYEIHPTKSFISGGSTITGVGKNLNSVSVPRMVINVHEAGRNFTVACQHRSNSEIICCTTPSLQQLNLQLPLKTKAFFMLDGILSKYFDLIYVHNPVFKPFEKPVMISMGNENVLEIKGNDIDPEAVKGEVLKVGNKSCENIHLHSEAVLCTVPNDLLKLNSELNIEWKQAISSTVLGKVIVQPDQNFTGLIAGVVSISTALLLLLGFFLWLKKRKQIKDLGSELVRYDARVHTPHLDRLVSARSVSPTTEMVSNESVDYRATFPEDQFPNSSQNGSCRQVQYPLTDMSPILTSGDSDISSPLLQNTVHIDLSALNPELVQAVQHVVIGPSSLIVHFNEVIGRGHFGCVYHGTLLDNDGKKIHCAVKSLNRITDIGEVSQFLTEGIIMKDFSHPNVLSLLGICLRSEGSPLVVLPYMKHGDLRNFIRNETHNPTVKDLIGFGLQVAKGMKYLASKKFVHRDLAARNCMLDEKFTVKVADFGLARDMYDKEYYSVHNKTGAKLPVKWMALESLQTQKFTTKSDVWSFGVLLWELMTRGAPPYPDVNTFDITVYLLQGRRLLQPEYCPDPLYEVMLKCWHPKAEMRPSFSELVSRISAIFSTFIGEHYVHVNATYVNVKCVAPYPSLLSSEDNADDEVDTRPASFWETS

[6] = biological target: Hepatocyte growth factor receptor (Homo sapiens) (UniProt P08581); conditions: at 10 µM
[7] = biological target: MAP kinase-interacting serine/threonine-protein kinase 2 (Homo sapiens) (UniProt Q9HBH9); conditions: at 1 µM
MAP kinase-interacting serine/threonine-protein kinase 2 (Homo sapiens), sequence (Q9HBH9 whole entry, looked up): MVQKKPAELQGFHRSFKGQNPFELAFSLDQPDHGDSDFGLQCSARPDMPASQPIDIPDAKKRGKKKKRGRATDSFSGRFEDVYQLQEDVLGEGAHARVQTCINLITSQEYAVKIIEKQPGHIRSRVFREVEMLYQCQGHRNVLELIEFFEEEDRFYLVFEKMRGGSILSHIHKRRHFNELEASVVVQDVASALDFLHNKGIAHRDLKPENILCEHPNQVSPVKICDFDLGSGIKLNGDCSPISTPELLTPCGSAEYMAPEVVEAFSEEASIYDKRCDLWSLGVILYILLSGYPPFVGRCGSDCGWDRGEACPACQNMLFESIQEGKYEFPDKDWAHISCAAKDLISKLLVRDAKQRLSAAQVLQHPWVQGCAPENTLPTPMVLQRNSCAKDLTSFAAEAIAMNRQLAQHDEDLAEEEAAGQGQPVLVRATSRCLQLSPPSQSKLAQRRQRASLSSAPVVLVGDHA

[8] = biological target: MAP kinase-interacting serine/threonine-protein kinase 2 (Homo sapiens) (UniProt Q9HBH9); conditions: at 10 µM
[9] = biological target: T2, Muscle, skeletal receptor tyrosine-protein kinase (Homo sapiens) (UniProt O15146); conditions: at 1 µM
T2 sequence (whole entry): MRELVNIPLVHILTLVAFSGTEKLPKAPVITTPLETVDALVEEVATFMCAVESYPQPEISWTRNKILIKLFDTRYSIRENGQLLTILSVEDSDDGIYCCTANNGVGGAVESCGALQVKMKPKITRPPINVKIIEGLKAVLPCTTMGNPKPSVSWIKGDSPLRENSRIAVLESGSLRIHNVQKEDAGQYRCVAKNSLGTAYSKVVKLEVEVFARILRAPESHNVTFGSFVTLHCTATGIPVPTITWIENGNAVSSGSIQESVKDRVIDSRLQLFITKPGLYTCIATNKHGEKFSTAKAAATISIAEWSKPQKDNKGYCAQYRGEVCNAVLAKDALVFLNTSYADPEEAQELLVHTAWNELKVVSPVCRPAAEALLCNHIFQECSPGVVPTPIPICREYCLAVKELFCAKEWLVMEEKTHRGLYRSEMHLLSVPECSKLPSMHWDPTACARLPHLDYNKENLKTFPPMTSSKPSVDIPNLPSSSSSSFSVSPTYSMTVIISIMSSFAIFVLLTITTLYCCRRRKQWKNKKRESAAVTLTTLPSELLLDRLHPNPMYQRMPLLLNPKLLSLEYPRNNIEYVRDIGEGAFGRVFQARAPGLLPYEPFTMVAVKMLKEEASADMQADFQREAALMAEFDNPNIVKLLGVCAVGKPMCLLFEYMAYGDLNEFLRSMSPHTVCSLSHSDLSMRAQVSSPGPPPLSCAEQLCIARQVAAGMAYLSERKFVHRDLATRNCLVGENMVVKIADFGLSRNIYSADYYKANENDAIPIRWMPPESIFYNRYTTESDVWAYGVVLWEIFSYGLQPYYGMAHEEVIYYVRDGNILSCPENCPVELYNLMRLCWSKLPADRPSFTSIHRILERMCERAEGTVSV

[10] = biological target: T2, Muscle, skeletal receptor tyrosine-protein kinase (Homo sapiens); conditions: at 10 µM
[11] = biological target: T3, Serine/threonine-protein kinase Nek11 (Homo sapiens) (UniProt Q8NG66); conditions: at 1 µM
T3 sequence (whole entry): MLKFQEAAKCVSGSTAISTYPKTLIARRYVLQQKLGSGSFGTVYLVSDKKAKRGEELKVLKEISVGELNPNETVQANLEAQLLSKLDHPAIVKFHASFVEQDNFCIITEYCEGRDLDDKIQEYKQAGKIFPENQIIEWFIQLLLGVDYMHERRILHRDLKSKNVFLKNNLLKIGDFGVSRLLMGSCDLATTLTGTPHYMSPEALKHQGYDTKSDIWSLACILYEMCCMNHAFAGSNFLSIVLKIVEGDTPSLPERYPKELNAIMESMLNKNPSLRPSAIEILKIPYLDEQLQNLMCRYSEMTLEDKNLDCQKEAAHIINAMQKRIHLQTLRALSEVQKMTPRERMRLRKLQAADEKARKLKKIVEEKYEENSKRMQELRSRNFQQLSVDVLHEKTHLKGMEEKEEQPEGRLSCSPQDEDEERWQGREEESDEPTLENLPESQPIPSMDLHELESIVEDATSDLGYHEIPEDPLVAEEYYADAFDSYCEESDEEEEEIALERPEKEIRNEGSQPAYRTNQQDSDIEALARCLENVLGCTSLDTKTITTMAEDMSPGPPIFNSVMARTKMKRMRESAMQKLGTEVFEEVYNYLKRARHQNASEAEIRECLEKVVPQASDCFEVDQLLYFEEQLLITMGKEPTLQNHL

[12] = biological target: T3, Serine/threonine-protein kinase Nek11 (Homo sapiens); conditions: at 10 µM
[13] = biological target: T4, Serine/threonine-protein kinase Nek2 (Homo sapiens) (UniProt P51955); conditions: at 1 µM
T4 sequence (whole entry): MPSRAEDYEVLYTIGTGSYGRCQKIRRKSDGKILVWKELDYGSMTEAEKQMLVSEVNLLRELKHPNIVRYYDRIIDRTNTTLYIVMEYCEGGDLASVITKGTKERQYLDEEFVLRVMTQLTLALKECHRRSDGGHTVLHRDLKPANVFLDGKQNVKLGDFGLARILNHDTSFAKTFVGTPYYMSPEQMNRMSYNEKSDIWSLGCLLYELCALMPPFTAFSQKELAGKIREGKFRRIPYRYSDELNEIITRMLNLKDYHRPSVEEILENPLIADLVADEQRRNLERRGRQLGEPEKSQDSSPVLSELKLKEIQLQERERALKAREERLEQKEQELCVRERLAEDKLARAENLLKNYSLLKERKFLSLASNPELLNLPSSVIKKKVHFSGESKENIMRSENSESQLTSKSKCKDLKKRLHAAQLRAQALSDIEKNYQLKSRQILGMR

[14] = biological target: T4, Serine/threonine-protein kinase Nek2 (Homo sapiens); conditions: at 10 µM
[15] = biological target: T5, Serine/threonine-protein kinase Nek3 (Homo sapiens) (UniProt P51956); conditions: at 1 µM
T5 sequence (whole entry): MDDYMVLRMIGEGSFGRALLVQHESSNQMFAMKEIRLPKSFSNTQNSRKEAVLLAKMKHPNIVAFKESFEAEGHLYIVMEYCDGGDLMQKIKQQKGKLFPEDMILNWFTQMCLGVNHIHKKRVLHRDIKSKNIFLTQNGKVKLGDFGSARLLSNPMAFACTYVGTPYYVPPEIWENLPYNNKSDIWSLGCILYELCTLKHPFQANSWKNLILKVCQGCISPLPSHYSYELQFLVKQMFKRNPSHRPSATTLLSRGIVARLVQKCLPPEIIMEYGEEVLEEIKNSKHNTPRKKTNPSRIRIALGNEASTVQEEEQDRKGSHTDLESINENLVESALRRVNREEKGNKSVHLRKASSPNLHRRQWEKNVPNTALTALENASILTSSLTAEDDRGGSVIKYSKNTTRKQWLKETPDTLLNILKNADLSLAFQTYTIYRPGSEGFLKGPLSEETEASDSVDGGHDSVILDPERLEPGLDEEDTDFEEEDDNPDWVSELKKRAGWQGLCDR

[16] = biological target: T6, Tyrosine-protein kinase Mer (Homo sapiens) (UniProt Q12866); conditions: at 1 µM
T6 sequence (whole entry): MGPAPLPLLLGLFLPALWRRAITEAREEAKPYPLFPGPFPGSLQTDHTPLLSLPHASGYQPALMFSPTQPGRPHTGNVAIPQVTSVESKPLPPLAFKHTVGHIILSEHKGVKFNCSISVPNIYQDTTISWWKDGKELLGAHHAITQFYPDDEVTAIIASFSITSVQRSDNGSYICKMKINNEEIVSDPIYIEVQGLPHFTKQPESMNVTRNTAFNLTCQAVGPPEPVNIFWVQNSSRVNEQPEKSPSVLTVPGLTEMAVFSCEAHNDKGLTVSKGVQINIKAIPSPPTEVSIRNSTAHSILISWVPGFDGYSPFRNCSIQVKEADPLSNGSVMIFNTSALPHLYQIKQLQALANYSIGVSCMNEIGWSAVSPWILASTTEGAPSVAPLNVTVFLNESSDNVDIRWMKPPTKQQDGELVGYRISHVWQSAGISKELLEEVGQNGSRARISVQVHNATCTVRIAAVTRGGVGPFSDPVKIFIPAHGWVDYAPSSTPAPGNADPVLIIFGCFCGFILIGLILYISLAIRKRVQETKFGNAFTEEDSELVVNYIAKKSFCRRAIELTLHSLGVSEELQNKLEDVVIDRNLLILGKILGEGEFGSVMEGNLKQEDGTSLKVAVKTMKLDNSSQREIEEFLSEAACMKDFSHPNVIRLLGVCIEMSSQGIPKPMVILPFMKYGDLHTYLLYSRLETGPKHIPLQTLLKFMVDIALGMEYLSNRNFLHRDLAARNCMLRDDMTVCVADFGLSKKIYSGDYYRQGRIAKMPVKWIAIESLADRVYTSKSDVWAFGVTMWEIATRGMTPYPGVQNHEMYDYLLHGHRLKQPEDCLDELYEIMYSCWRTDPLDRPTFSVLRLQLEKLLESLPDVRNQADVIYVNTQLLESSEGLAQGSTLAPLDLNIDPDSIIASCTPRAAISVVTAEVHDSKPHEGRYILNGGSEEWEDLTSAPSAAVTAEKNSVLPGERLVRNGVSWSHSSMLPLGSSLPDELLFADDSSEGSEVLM

[17] = biological target: T6, Tyrosine-protein kinase Mer (Homo sapiens); conditions: at 10 µM
[18] = biological target: T5, Serine/threonine-protein kinase Nek3 (Homo sapiens); conditions: at 10 µM
[19] = biological target: Serine/threonine-protein kinase tousled-like 2 (Homo sapiens) (UniProt Q86UE8); conditions: at 1 µM
Serine/threonine-protein kinase tousled-like 2 (Homo sapiens), sequence (Q86UE8 whole entry, looked up): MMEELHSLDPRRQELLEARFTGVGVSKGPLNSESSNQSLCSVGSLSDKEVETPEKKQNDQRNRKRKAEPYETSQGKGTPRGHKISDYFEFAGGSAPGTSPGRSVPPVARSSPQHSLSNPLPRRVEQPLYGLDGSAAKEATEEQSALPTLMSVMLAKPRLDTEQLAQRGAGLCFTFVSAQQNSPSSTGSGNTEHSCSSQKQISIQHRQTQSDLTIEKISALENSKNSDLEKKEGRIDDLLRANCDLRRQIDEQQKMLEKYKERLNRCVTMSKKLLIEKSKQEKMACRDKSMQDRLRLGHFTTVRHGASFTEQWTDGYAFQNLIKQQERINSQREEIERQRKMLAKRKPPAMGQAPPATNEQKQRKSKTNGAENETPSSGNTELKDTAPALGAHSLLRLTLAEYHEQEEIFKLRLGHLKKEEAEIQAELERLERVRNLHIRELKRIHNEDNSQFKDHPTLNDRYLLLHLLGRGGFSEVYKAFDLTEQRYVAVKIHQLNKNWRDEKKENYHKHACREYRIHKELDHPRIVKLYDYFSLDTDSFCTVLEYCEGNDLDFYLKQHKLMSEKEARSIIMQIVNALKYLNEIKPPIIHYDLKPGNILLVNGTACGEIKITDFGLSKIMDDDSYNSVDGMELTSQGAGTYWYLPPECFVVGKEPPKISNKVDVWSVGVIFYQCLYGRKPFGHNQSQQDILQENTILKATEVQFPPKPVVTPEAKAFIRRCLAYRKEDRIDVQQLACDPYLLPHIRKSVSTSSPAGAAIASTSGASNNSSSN

[20] = biological target: Serine/threonine-protein kinase tousled-like 2 (Homo sapiens) (UniProt Q86UE8); conditions: at 10 µM

Row | Structure (SMILES) | residual activity [1] [%] | residual activity [2] [%] | residual activity [3] [%] | residual activity [4] [%] | residual activity [5] [%] | residual activity [6] [%] | residual activity [7] [%] | residual activity [8] [%] | residual activity [9] [%] | residual activity [10] [%] | residual activity [11] [%] | residual activity [12] [%] | residual activity [13] [%] | residual activity [14] [%] | residual activity [15] [%] | residual activity [16] [%] | residual activity [17] [%] | residual activity [18] [%] | residual activity [19] [%] | residual activity [20] [%]
1 | Cn1c2ccccc2c2c3c(c4c5ccccc5n(CCC#N)c4c21)CNC3=O | 2 | 2 | 47 | 57 | 107 | 106 | 10 | 10 | 32 | 37 | 49 | 60 | 76 | 82 | 100 |  |  |  |  | 
2 | O=C1Cc2c([nH]c3ccc(Br)cc23)-c2ccccc2N1 | 87 | 28 | 65 | 40 |  |  | 90 | 39 | 42 | 3 |  |  | 95 | 80 | 81 | 78 | 28 | 72 | 89 | 78
3 | O=C(NC(NC(=S)Nc1ccc(F)c([N+](=O)[O-])c1)C(Cl)(Cl)Cl)C(c1ccccc1)c1ccccc1 (stereo unspecified) | 98 | 71 | 86 | 82 |  |  |  |  | 85 | 98 | 86 | 49 | 90 | 88 | 94 |  |  | 89 | 99 | 94
4 | O=C1Nc2ccc(Cl)cc2/C1=C/c1cc(Cl)c(O)c(Cl)c1 | 49 | 2 | 56 | 50 | 87 | 79 | 90 | 61 | 81 | 23 | 52 | 65 | 88 | 89 | 115 | 92 | 58 | 84 |  | 87
5 | O=C1NC(=O)C(c2cn(CCCO)c3ncccc23)=C1c1cnccn1 | 92 | 91 | 73 | 57 |  |  | 76 | 67 | 81 | 84 | 72 | 82 |  |  |  | 89 | 86 |  | 98 | 82
6 | CCCC(=O)Oc1ccc2[nH]c(C(=O)c3cc4ccccc4[nH]3)cc2c1 | 105 | 71 | 67 | 68 |  | 127 | 99 | 100 | 95 | 76 | 75 | 89 | 71 | 103 | 98 |  | 81 | 79 | 100 | 90
